Data on 39 compounds can be found in PubChem BioAssay (EPA / NIEHS).

Structures are written as SMILES. More than one record can exist for a structure, and the calls need not agree. Calls of active or inactive are those of the source. How the source made its calls: active means hit-call score of the fitted dose curve at least 0.9, where 1 is the maximum; inactive means score below 0.9.

This test in a line: ATG_M_19_CIS: Attagene CIS-FACTORIAL HepG2 Assay for M19 Transcription Factor (Internal Marker) (AID 2282939). The following applies: HepG2 Attagene CIS-FACTORIAL M19 internal marker reporter; actives raise or lower the signal. The protocol:
ATG_CIS is a cell-based, multiplexed-readout assay that uses HepG2, a human liver cell line, with measurements taken at 24 hours after chemical dosing in a 24-well plate.ATG_M_19_CIS is one of 52 assay component(s) measured or calculated from the ATG_CIS assay. It is designed to make measurements of mRNA induction, a form of inducible reporter, as detected with fluorescence intensity signals by Reverse transcription polymerase chain reaction (RT-PCR) and Capillary electrophoresis technology.Data from the assay component ATG_M_19_CIS was analyzed into 1 assay endpoint. This assay endpoint, ATG_M_19_CIS, was analyzed with bidirectional fitting relative to DMSO as the negative control and baseline of activity. Using a type of inducible reporter, measures of mRNA for gain or loss-of-signal activity can be used to understand the background control at the transcription factor-level as they relate to the gene . Furthermore, this assay endpoint can be referred to as a secondary readout, because this assay has produced multiple assay endpoints where this one serves a background control function. To generalize the intended target to other relatable targets, this assay endpoint is annotated to the background measurement intended target family, where the subfamily is internal marker.
Human liver HepG2 cells are transiently transfected with multiple reporter transcription units (MRTUs) in 6-well plates using FuGene 6 reagent (Roche; 3 ml FuGene/1 mg DNA). The MRTU constructs are regulated by a cis-regulating element (promoter). […] A major difference between the CIS and TRANS system is that in CIS activities of endogenous TFs are measured, whereas the TRANS assay evaluates changes in activities of exogenous, chimeric NR-Gal4 proteins. […] At the end of 24 hour incubation, total RNA was isolated using TriZol reagent (Invitrogen). The isolated RNA is then reverse-transcribed using oligo(dT) primer and Mo-MLV reverse transcriptase (Invitrogen) with DNAse I (Ambion) treatment for 30 min. The one-tenth of the produced cDNA was amplified by PCR using Taq DNA polymerase (Invitrogen) and two reporter sequence-specific primers. The PCR products were fluorescently labeled by primer extension with 6-arboxyfluorescein (6-FAM) 5'-labeled reporter sequence-specific primer (2 min at 95 C, 20 s at 68 C and 10 min at 72 C) and these products were digested with 5U of HpaI (New England Biolabs) for 2h at 37 C. The fragments were purified using Qiaquick PCR columns (Qiagen), analyzed on an ABI 3130xL genetic analyzer (Applied Biosystems) with peak positions identified by using a set of X-rhodamine (ROX)-labeled MapMarker1000 molecular weight standards (BioVentures). The raw capillary electrophoresis data was processed using Attagraph software (Attagene).
Regarding `N#Cc1c(Cl)c(Cl)c(Cl)c(C#N)c1Cl`, the compound was classed as inactive.

Regarding `CCC(C)(C)C(=O)OC1=C(c2ccc(Cl)cc2Cl)C(=O)OC12CCCCC2`, the compound was called inactive.

Turning to `CCC(C)Nc1c([N+](=O)[O-])cc(C(C)(C)C)cc1[N+](=O)[O-]` (stereo not given), the result was inactive.

Consider `COc1cc(OC)nc(NC(=O)NS(=O)(=O)c2cc(NC=O)ccc2C(=O)N(C)C)n1`, for which the outcome was inactive.

Consider `CCCN(CCOc1c(Cl)cc(Cl)cc1Cl)C(=O)n1ccnc1`, for which the compound was called inactive.

Regarding `CNC(=O)CSP(=S)(OC)OC`, the outcome was inactive.

As for `CCN(CC)C(=O)SCc1ccc(Cl)cc1`, the call was inactive.

In the case of `COC(=O)c1ccccc1S(=O)(=O)NC(=O)N(C)c1nc(C)nc(OC)n1`, the result was inactive.

Turning to `COC(=O)c1ccccc1CS(=O)(=O)NC(=O)Nc1nc(OC)cc(OC)n1`, the compound was classed as inactive.

As for `CNC(=O)Oc1cccc(N=CN(C)C)c1`, the result was inactive.

Regarding `O=C(NC(=O)c1c(F)cccc1F)Nc1ccc(OC(F)(F)C(F)OC(F)(F)F)c(Cl)c1` (stereo not given), the compound was classed as inactive.

Consider `C[C@H]1[C@H](c2ccc(Cl)cc2)SC(=O)N1C(=O)NC1CCCCC1`, for which the compound was called inactive.

Turning to `CCOC1Oc2ccc(OS(C)(=O)=O)cc2C1(C)C` (stereo not given), the result was inactive.

On to `O=S(=O)(O)C(F)(F)C(F)(F)C(F)(F)C(F)(F)C(F)(F)C(F)(F)C(F)(F)C(F)(F)F`, for which the result was inactive and the concentration at half-maximal activity (AC50) is 153 µM (active).

With `COP(=O)(OC)OC=C(Cl)Cl`, the call was inactive.

Consider `CNC(=O)/C=C(\C)OP(=O)(OC)OC`, for which the call was inactive.

On to `C#CCN1C(=O)COc2cc(F)c(N3C(=O)C4=C(CCCC4)C3=O)cc21`, for which the call was inactive.

With `O=C(Nc1ccccc1)Nc1cnns1`, the outcome was inactive.

On to `CC(C)N(C(=O)COc1nnc(C(F)(F)F)s1)c1ccc(F)cc1`, for which the outcome was inactive.

On to `Cc1cc(C)nc(NC(=O)NS(=O)(=O)c2ccccc2C(=O)OC2COC2)n1`, for which the compound was called inactive.

As to `O=[N+]([O-])/N=C1\NCCN1Cc1ccc(Cl)nc1`, the result was inactive.

Take `COP(=S)(OC)Oc1ccc([N+](=O)[O-])cc1`: the outcome was inactive.

With `Clc1ccccc1-c1nnc(-c2ccccc2Cl)nn1`, the result was inactive.

As to `OCCOc1ccccc1`, the result was inactive.

As to `CCc1ccc(C(=O)NN(C(=O)c2cc(C)cc(C)c2)C(C)(C)C)cc1`, the compound was classed as inactive.

With `[2H]C1([2H])[n+]2ccccc2-c2cccc[n+]2C1([2H])[2H]`, the compound was called inactive.

Regarding `ClC1C(Cl)C(Cl)C(Cl)C(Cl)C1Cl` (stereo not given), the compound was classed as inactive.

Consider `O=C1c2ccccc2C(=O)N1SC(Cl)(Cl)Cl`, for which the compound was classed as inactive.

Regarding `O=C(O)C(F)(F)C(F)(F)C(F)(F)C(F)(F)C(F)(F)C(F)(F)C(F)(F)F`, the result was inactive.

As to `CC[C@H](C)[C@H]1O[C@]2(C=C[C@@H]1C)C[C@@H]1C[C@@H](C/C=C(\C)[C@@H](O[C@H]3C[C@H](OC)[C@@H](O[C@H]4C[C@H](OC)[C@@H](O)[C@H](C)O4)[C@H](C)O3)[C@@H](C)/C=C/C=C3\CO[C@@H]4[C@H](O)C(C)=C[C@@H](C(=O)O1)[C@]34O)O2` (tested in a mixture with another compound), the compound was classed as inactive.

As to `O=C(O)CCCOc1ccc(Cl)cc1Cl`, the result was inactive.

For the compound `CC(C)(C)C(O)/C(=C\c1ccc(Cl)cc1Cl)n1cncn1` (stereo not given), the compound was classed as inactive.

Turning to `O=S1OCC2C(CO1)C1(Cl)C(Cl)=C(Cl)C2(Cl)C1(Cl)Cl` (stereo not given), the result was inactive.

Regarding `CN1CSC(=S)N(C)C1`, the call was inactive.

On to `CCOCN(C(=O)CCl)c1c(C)cccc1CC`, for which the compound was classed as inactive.

`O=C(O)COc1ccc(Cl)cc1Cl`: the compound was called inactive.

For `N#CN`, the compound was called inactive.

Turning to `COc1nn(CSP(=S)(OC)OC)c(=O)s1`, the outcome was inactive.

Consider `CCOc1nc(NC)nc(NC(=O)NS(=O)(=O)c2ccccc2C(=O)OC)n1`, for which the result was inactive.
